# Source: PubChem
# 12-LOX inh: blocks human arachidonate 12S-lipoxygenase; P18054; purified 12hLO, xylenol orange hydroperoxide absorbance; hit rate 1.1% among 580,000; AID 1671190; Potency, µM (titrated, usually from 108 µM), inactives show at the top dose activity change, negative = inhibition, actives largely listed as inhibitors; also: potency is read from the fitted curve at half-maximal effect
# Target sequence (P18054 whole entry, looked up): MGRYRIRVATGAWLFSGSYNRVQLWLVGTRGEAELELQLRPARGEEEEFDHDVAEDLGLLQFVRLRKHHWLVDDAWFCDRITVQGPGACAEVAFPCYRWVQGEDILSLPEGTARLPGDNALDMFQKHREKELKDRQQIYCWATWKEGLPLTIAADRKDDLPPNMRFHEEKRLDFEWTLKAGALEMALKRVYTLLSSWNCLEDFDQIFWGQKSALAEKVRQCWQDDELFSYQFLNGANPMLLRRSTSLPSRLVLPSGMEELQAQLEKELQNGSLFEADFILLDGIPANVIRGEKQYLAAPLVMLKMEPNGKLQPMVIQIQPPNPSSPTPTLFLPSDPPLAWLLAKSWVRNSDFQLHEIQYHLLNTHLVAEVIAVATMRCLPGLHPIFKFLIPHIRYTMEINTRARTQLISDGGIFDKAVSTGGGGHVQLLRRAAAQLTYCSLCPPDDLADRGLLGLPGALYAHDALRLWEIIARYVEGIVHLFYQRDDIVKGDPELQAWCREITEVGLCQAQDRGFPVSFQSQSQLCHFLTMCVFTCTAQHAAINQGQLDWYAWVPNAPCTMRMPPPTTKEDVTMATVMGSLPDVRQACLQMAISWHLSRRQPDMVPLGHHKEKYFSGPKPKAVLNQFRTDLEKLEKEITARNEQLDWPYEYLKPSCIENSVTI
#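 Purified human 12hLO (150 nM final) in 25 mM Hepes, 0.01% Triton X-100, pH 7.0 was preincubated 15 min at room temperature with compound. Then 40 uM arachidonic acid was added, 30 min. Hydroperoxide was read by Fe-XO absorbance ratio 573/405 nm.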
# DT40 TDP1 CPT: growth inhibition of DT40 Tdp1-/-;hTDP1 cells with camptothecin (screen for TDP1 inhibitors). AID 686979. chicken DT40 Tdp1-/-;hTDP1 cells + 20 nM CPT, ATP luminescence, 48 h. hit rate 12% among 420,000. Potency, µM (doses to about 46.2 µM), for the others: at the highest dose activity change, negative = growth inhibition, hits mostly inhibitors; also: potency is read from the fitted curve at half-maximal effect; nearly all actives have a fitted effect of over 55% in size
#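 Cell growth measured by CellTiter-Glo luminescence after a minimum 48 h, 37 C compound exposure with 20 nM CPT in Tdp1-knockout DT40 cells stably expressing hTDP1, seeded 400/well; qHTS titration format.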
# HT1080-NT tox: kills 2HG-producing HT-1080-NT fibrosarcoma cells; HT-1080-NT fibrosarcoma viability, CellTiter-Glo ATP luminescence, 48 h; Potency, µM (titrated, usually from 46.1 µM), inactives show at the highest dose activity, negative = less viability, actives largely listed as cytotoxic; hit rate 1.6% among 360,000;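 also: NT is the 2HG producing partner of a matched IDH1 knockdown line; potency is read from the fitted curve at half-maximal effect; 0% = DMSO-treated cells and -100% = media-only wells without cells; nearly all actives have a fitted effect of over 55% in size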
#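 A 48-hour cytotoxicity screen used HT-1080-NT cells plated 2 hours before compound delivery. ATP-based CellTiter-Glo luminescence measured viability, normalized to DMSO and no-cell controls.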
# IL1B secr inh: blocks inflammasome-driven IL-1 beta release. THP-1 LPS/ATP IL-1B secretion, AlphaLISA, 16 h; hits give low values. activity change, % at 57.5 µM. hit rate 4.7% among 360,000. AID 743279; in the data active = activity change below about -50%; inconclusive = mostly about -30% to -49%
#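 Secreted IL-1B measured by AlphaLISA bead assay after 16 h compound exposure of THP-1 cells; compounds (final up to 57.5 uM) added 1 h before LPS (250 ng/mL) and ATP (1.25 mM) stimulation; lower signal means less secretion.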
# HT1080 IDH1KD tx: toxicity to HT-1080 IDH1 knockdown cells (counter line). HT-1080 IDH1 knockdown viability, ATP luminescence, 48 h. Potency, µM (doses to about 46.1 µM), without a hit: at the highest dose activity, negative = toxicity, hits mostly cytotoxic. hit rate 2% among 360,000. AID 686971;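 also: potency is read from the fitted curve at half-maximal effect; 0% = DMSO wells and -100% = cell-free medium wells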
#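 Using the IDH1-knockdown HT-1080 line run in the same batch and compound series as the NT line, viability after 48 h at 37 °C was determined by CellTiter-Glo luminescence and expressed as % activity.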
# TDP1 cell noCPT: qHTS for Inhibitors of human tyrosyl-DNA phosphodiesterase 1 (TDP1): qHTS in cells in absence of CPT; DT40 Tdp1-/- hTDP1 cells, no CPT, ATP luminescence, 48 h; AID 686978, 2013; hit rate 15% among 420,000; Potency, µM (doses to about 46.2 µM), inactives show top-dose activity change, negative = growth inhibition, usual class: inhibitors; also: potency is read from the fitted curve at half-maximal effect; nearly all actives have a fitted effect of over 55% in size
#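 Cells were dispensed at 400 per well, compounds added by pin tool, plates incubated ≥48 hr at 37 °C, then CellTiter-Glo added for 30 min at room temperature before luminescence reading. Line: DT40 Tdp1-/- complemented with hTDP1; camptothecin omitted.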
# Active calls of the source: *; ? = inconclusive; nt = no result shown; [ ] = another dose, or the depositor's remark. Only a selection was taken, and hits are over-represented in it overall. Unless noted, calls follow the shape of the dose curve; as a rule, active = well fitted curve in the direction sought with a large enough effect; inconclusive = small, poorly fitted or top-dose-only effect, or another doubt; inactive = no such curve, though single readings can be large; an effect the other way counts as inactive or inconclusive. Unless noted, % is scaled to controls: 0 for no effect and ±100 for the full control effect.
SMILES,12-LOX inh,DT40 TDP1 CPT,HT1080-NT tox,IL1B secr inh,HT1080 IDH1KD tx,TDP1 cell noCPT
COc1ccccc1CN(C(=O)CCl)C(C(=O)NC1CCCCC1)c1ccncc1 (stereo not drawn),nt,17%,7%,5,4%,3%
CC1=Nc2ccccc2N=C(NC(=O)CSc2nnnn2-c2ccccc2)C1c1ccccc1 (stereo not drawn),3%,?,-14%,-13,1%[9.24 µM],29µM*
CC(O)(c1cccc(F)c1)c1nc(-c2cccc3cccnc23)cs1 (stereo not drawn),-6%,?,?,-13,?,26µM*
CCc1ccc(S(=O)(=O)NC(=S)Nc2ccccc2)cc1,45µM*,?,11%,-9,11%,?
COc1ccc(OC)c(-n2c(-c3cccc(C)c3)n[nH]c2=S)c1,35µM*,6%,-3%,0,-3%,?
NNc1cccc(S(=O)(=O)c2cccc(NN)c2)c1,11µM*,nt,nt,nt,nt,nt
COc1ccc(CNC(=O)CC[C@]23CC[C@](C)(O)C[C@H]2C(C)(C)C[C@@H]3NC(=O)c2cccc(F)c2)cc1,7%,nt,nt,nt,nt,nt
CSc1cccc(NC(=O)COc2coc(CN3CCSCC3)cc2=O)c1,-14%,nt,nt,nt,nt,nt
COc1ccc(-c2csc(NC(=O)[C@H](C)N3C(=O)C4CC=CCC4C3=O)n2)cc1OC (stereo partly drawn),-10%,?,-1%,-4,2%,?
O=C(Nc1ncc(Cc2cccc(Cl)c2Cl)s1)c1ccc([N+](=O)[O-])cc1,0%,13µM*,5%,3,7%,16µM*
COCC(C)n1c(SCC(=O)Nc2cccnc2Cl)nc2ccccc2c1=O (stereo not drawn),-11%,3%,0%,-15,-8%,?
O=c1[nH]c2ccc(Cl)cc2c(-c2ccccc2)c1N1CCN(CCO)CC1,9%,?,11µM*,-19,?,?
COC(=O)c1ccc(NC(=O)C2C3C=CC(C3)C2C(=O)O)cc1 (stereo not drawn),0%,-6%,?,0,-14%,19%
Cc1ccn2cc(-c3cccc(NC(=O)C(C)C)c3)nc2c1,2%,15µM*,17%,0,15%,29µM*
Cc1cccc(N2CCN(C(=O)Cn3sc4nc(C)cc(C)c4c3=O)CC2C)c1 (stereo not drawn),nt,3.7µM*,-18%,?,?,4.6µM*
O=C(c1ccccc1F)N1CCC2(Cc3ccccc3NC2=O)C1 (stereo not drawn),-1%[176 µM],nt,nt,nt,nt,nt
O=C(Nc1cc(Cl)ccc1O)c1cc(-c2ccc3c(c2)OCO3)on1,?,-5%,nt,nt,nt,2%
CC(C)c1ccc(NC(=O)CSc2nc3c(=O)n(C)c(=O)n(C)c3n2C)cc1,-1%,nt,nt,nt,nt,nt
Cc1ccc(NC2=C(NCCO)C(=O)c3ccccc3C2=O)cc1,?,13µM*,?,-17,?,?
O=C(Nc1ccc(N2CCCC2)cc1)c1cccc(Cl)c1,?,-24%,-15%,-19,-5%,13µM*
COc1ccc(Br)cc1C1NC(c2ccc3c(c2)OCO3)=CC(c2ccccc2O)N1 (stereo not drawn),nt,?,nt,nt,nt,10µM*
CCN(CC)Cc1ccc2cc(COC(=O)Nc3ccc(C(=O)NO)cc3)ccc2c1,15µM*,nt,nt,nt,nt,nt
CCCC1C=CCN1C(=O)c1cc(-c2ccncc2)nc2ccccc12 (stereo not drawn),-17%,nt,nt,nt,nt,nt
CCN(CC)c1nc2c(c(=O)n(Cc3ccccc3)c(=O)n2C)n1Cc1ccccc1,14%,nt,nt,nt,nt,nt
CN(C)CCN(Cc1ccccc1)S(=O)(=O)c1ccc(-c2cc(C(F)(F)F)on2)s1,?,15µM*,nt,nt,nt,12µM*
CCCCCCCCOC(=O)C[N+](C)(C)C/C=C(/C)Cl,-13%,16µM*,-4%,-18,-14%,10µM*
CCc1sc(C(=O)OCC(=O)c2ccc3c(c2)OCCO3)cc1C,-3%,nt,nt,nt,nt,nt
